Laboratory results as given in PubChem BioAssay AID1042 (National Center for Advancing Translational Sciences (NCATS), 2008).
Results filed as inconclusive are left out. Active and inactive are the calls of the source.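 How the source made its calls: active means raised CDH13 expression over DMSO controls, judged by fold change in triplicate runs, no set cutoff; inconclusive means doubtful CDH13 rise, criteria not stated; inactive means no rise, falls in expression ignored.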

Assay: CDH13 Derepression/Induction Secondary Assay for qHTS Assay for Epigenetic Modulators
Conditions: H358 cells, CDH13 mRNA qPCR, 72 h; active compounds read high
Text: NIH Molecular Libraries Screening Centers Network [MLSCN] NIH Chemical Genomics Center [NCGC] MLSCN Grant: 1 X01 MH079860-01 Assay Provider: Elisabeth D. Martinez, University of Texas SW Medical Center NCGC Assay Overview: This secondary assay characterizes selected actives identified in the qHTS of the Locus Derepression (LDR) assay (PubChem AID 597). The LDR assay detects the derepression of a GFP reporter that is stably integrated in a region of the genome of murine c127i mammary cells that is presumably silenced. Compounds that cause derepression of the locus to express GFP are identified by enumerating GFP positive cells using a laser-scanning microplate cytometer. Selected LDR actives were assayed for the induction of CDH13 gene expression, a gene silenced by methylation of its promoter. Treatment of cells with DNA methyltransferase inhibitors, like 5-azadeoxycytidine, or with HDAC inhibitors, like trichostatin A, induce CDH13 gene expression. Compounds active in this assay may modulate components involved in DNA methylation, histone acetylation or gene transcription.
NCGC Assay Protocol Summary Exponentially growing H358 non-small cell lung cancer cells were treated daily with fresh media containing the indicated concentrations of compounds for 72 hr. Cellular RNA was extracted, quantified, DNAse treated and reverse transcribed. The resulting cDNA was amplified in TaqMan real time quantitative PCR assays (Applied Biosystems) containing validated primers specific for CDH13 (Hs00169908.m1). Reactions were performed on an ABI Prism 7900HT, with an initial 2 min preincubation at 50 C, followed by 10 min at 95 C and then 40 cycles of 95 C for 15 seconds and 60 C for 1 min. GAPDH and 18S ribosomal RNA were used as references. Gene expression was measured by fold-induction over control DMSO-treated samples (36-37 average cycle time). Increases corresponded to at least 2-3 cycle time differences over DMSO controls, which were in the measurable range. Decreases in expression were considered insignificant as measurement of the DMSO samples were at the low limit of detection. Reactions were run in triplicate and error bars represent standard deviations. For further details, see R.L. Johnson, W. Huang, A. Jadhav, C.P. Austin, J. Inglese, E.D. Martinez, A Quantitative High-Throughput Screen Identifies Potential Epigenetic Modulators of Gene Expression, Analytical Biochemistry (2007), doi: 10.1016/j.ab.2007.12.028

Structure (SMILES) | fold change
CCN1CSC(=S)N(CC)C1 | 1 (inactive)
O=C(CSc1cccc2cccnc12)NCc1ccccc1 | 2 (inactive)
CC(/C=C/C(=O)NO)=C\[C@@H](C)C(=O)c1ccc(N(C)C)cc1 | 256 (active)
O=C(CSc1cccc2cccnc12)N1CCCC1 | 1 (inactive)
CC(C)C(=O)NC(c1ccco1)c1cc([N+](=O)[O-])c2cccnc2c1O (stereo not given) | 9 (active)
CN(C)C(=O)CSc1cccc2cccnc12 | 1 (inactive)
O=Nc1ccc(O)c2ncccc12 | 85 (active)
Nc1ncn([C@H]2C[C@H](O)[C@@H](CO)O2)c(=O)n1 | 9 (active)
CN1CCN(Cc2cc(Cl)c3cccnc3c2O)CC1 | 10 (active)
CC(C)C(=O)NC(c1ccco1)c1ccc2cccnc2c1O (stereo not given) | 12 (active)
